Jurkat NFkB inh = inhibitors of induced NF-kB luciferase reporter, primary screen, TCR NF-kB activation inhibitor project, cell-based, luminescence, uHTS; Jurkat, PMA/ionomycin-induced NF-kB luciferase reporter; inhibition, % at 4 µM; hit rate 0.53% among 330,000; in the data active means inhibition above about 50%
Mdm2 MdmX PPI = inhibitors of human Mdm2-MdmX association, primary screen, cell-based, luminescence, split luciferase, SaOS-2, uHTS; Protein Mdm4 (Homo sapiens) + E3 ubiquitin-protein ligase Mdm2 (Homo sapiens), …; SaOS-2 split-luciferase Mdm2/MdmX complementation; inhibition, % at 8 µM; hit rate 3% among 330,000;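 active means inhibition of at least 50% at 8 µM in the primary screen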
697 NFkB inh = inhibitors of PMA/ionomycin-induced NF-kB reporter, 697 cells, primary screen, B-cell NF-kB inhibitor project, cell-based, luminescence, uHTS; 697 B-cell NF-kB luciferase reporter, 16 h; inhibition, % at 4 µM; hit rate 0.33% among 330,000; in the data active means inhibition above about 35%
CSC inhib = cancer stem cell viability inhibitors, primary screen, luminescence. cancer stem cell-like cells viability. inhibition, % at 7.5 µM. hit rate 1.1% among 300,000. AID 2717, 2010; in the data active means inhibition above about 75%; tested in HMLE shEcad cells
Gli-Sufu block = Gli-Sufu pathway antagonists, primary screen, luciferase luminescence, Sufu-KO-LIGHT cells, uHTS; Sufu-KO-LIGHT fibroblasts, Gli luciferase reporter luminescence; hit rate 0.74% among 340,000; inhibition, % at 5 µM;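 active means inhibition above about 55%, limit read from the data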;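 further: 0% = DMSO-treated cells and 100% = wells with medium but no cells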
aSyn UTR inh = MLPCN primary screen, SNCA 5' untranslated region; AID 1813, 2009; hit rate 0.82% among 300,000; inhibition, % (tested at 7.5 µM); alpha-synuclein 5'UTR reporter, inhibitor activity; in the data active means inhibition above about 60%;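 further: H4 neuroglioblastoma cells stably carrying SNCA 5'UTR luciferase fusion; 0% = DMSO wells and 100% = positive control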
Jurkat NFkB conf = PMA/ionomycin-induced NF-kB reporter inhibitors, Jurkat retest, confirmation, T-cell NF-kB inhibitor project, cell-based, luminescence, single concentration | shares compounds with Jurkat NFkB inh | Jurkat NF-kB luciferase, 16 h | inhibition, % at 4 µM | hit rate 27% among 2,700 | AID 435020, 2010;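 active means inhibition reaching about 45% at 4 µM in either replicate, limit read from the data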;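 further: plate controls were PMA/ionomycin stimulated DMSO wells for no effect and unstimulated DMSO wells for full effect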
697 NFkB conf = PMA/ionomycin-induced NF-kB reporter inhibitors, 697 retest, confirmation, B-cell NF-kB inhibitor project, cell-based, luminescence, single concentration. 697 B-cell NF-kB luciferase, 16 h. hit rate 35% among 2,000. inhibition, % at 4 µM. shares compounds with 697 NFkB inh; in the data active means inhibition mostly above about 28%, no sharp cut-off; inactive means mostly below about 22%
Active calls of the source: *; i = inactive; ? = inconclusive; . = not tested or not shown. Only some compounds are listed: those with a hit (about 4.5% of all), similar ones and a draw of the others.

SMILES | Jurkat NFkB inh | Mdm2 MdmX PPI | 697 NFkB inh | CSC inhib | Gli-Sufu block | aSyn UTR inh | Jurkat NFkB conf | 697 NFkB conf
Cc1cnc(NC(=O)C2(c3ccccc3)CC2)s1 | . | . | . | -2 | -14 | -35 | . | .
COc1cccc(C(=O)Nc2cc(-c3cn4cccnc4n3)ccc2C)c1 | -1 | 0 | 26 | -13 | -1 | -32 | . | .
O=C(CCN1C(=O)C2CCCCC2C1=O)Nc1nc2ccc(F)cc2s1 (stereo not drawn) | -168 | 4 | -243 | . | -48 | . | -48 | .
Cc1ccc(-c2nc(Nc3ccccc3)n[nH]2)cc1 | -162 | -227 | -280 | 9 | -137 | . | -160 | -367
CS(=O)(=O)N(CC(=O)Nc1cccc(F)c1)Cc1ccccc1 | 8 | 17 | 6 | -5 | 1 | 7 | . | .
COc1ccc(Nc2nc(N)c([N+](=O)[O-])c(N3CCCC3)n2)cc1 | 23 | 25 | -6 | 22 | 4 | 41 | . | .
Cc1ccc(C)c(Cn2nnc(C(=O)Nc3ccc4c(c3)OCCO4)c2N)c1 | -32 | -9 | -63 | 35 | -32 | -106 | . | .
CCOc1ccc(CNC(=O)CCCn2ccc3cc(S(=O)(=O)N4CCCC4)ccc32)cc1 | 15 | 25 | 2 | -3 | 19 | 15 | . | .
CC1Cc2cc(-c3csc(NC(=O)Cc4cccs4)n3)ccc2N1S(C)(=O)=O (stereo not drawn) | 57* | 21 | 56* | 26 | -10 | -20 | 76* | 24
COc1ccccc1N(C(=O)c1ccco1)C(C(=O)NC1CCCC1)c1ccc(N2CCOCC2)cc1 (stereo not drawn) | -33 | 0 | -26 | -1 | 9 | -11 | . | .
CC(C)CC1NC(=O)N(CC(=O)N2CCN(S(=O)(=O)c3ccccc3)CC2)C1=O (stereo not drawn) | -3 | 28 | 21 | 1 | 2 | -10 | . | .
O=C(Nc1ccc(Cl)c(Cl)c1)c1ccc2c(c1)OCO2 | -205 | -255 | -370 | 25 | -111 | -133 | -174 | -320
Cc1ccc(N=Nc2cc(C)ccc2N)cc1 | -98 | -166 | -326 | 41 | -128 | ? | . | -157
N#CCCCC#Cc1ccc2c(c1)COc1c3ccccc3nn1-2 | -193 | 3 | -442 | 35 | -60 | 77* | -55 | -381
COc1cccc(-c2nc(-c3cccs3)no2)c1 | -163 | -318 | -289 | -14 | -64 | -55 | -131 | -311
Nc1c(Cl)cc(C2=NCCn3nc4cc(C(F)(F)F)ccc4c32)cc1Cl | 7 | -7 | -13 | 26 | -17 | -27 | . | .
CCOc1ncccc1C(=O)OC(C)C(=O)Nc1ccc(N2CCOCC2)cc1 (stereo not drawn) | 1 | -6 | -12 | -10 | -6 | . | . | .
COc1ccc(S(=O)(=O)N(C)CC(=O)NCc2ccc3c(c2)OCO3)cc1 | -5 | 6 | 3 | -9 | -1 | -3 | . | .
Clc1ccc(-c2nc3n(n2)Cc2ccccc2-3)cc1 | -116 | -165 | -374 | 24 | -122 | -5 | . | -301
O=C(Nc1ccc(-c2nc3cccnc3s2)cc1)c1ccco1 | -186 | -165 | -194 | 1 | -113 | -51 | -64 | .
CCOC(=O)C1(CCSC)NC(c2ccco2)C2C(=O)N(C)C(=O)C21 (stereo not drawn) | -8 | 6 | -8 | . | 0 | -11 | . | .
Cc1cc(C[n+]2cc(Cl)ccc2N)c2ncccc2c1 | 23 | 32 | -3 | 5 | 48 | 17 | . | .
COc1cccc(NC(=O)Nc2cccc(C(=O)O)c2)c1 | 70* | 42 | 57* | -9 | -22 | 41 | 50* | 58*
COc1ccc(-c2nc(N3CCN(C)CC3)sc2-c2ccc(OC)cc2)cc1 | -28 | -4 | 1 | 36 | 12 | 5 | . | .
COc1cc(N/N=C/c2ccccc2O)ncn1 | -53 | 43 | -96 | 23 | -1 | 1 | . | .
SMILES | Jurkat NFkB inh | Mdm2 MdmX PPI | 697 NFkB inh | CSC inhib | Gli-Sufu block | aSyn UTR inh | Jurkat NFkB conf | 697 NFkB conf
O=C(Nc1nc2ccccc2[nH]1)c1ccc(OC(F)F)cc1 | -165 | -35 | -325 | 8 | -168 | -3 | -94 | -397
O=[N+]([O-])c1ccc(N/N=C/c2cccc(O)c2)cc1 | -84 | -83 | -46 | 47 | -13 | -171 | . | .
CCCCCCCOC(=O)C1=C(C)Nc2ncnn2C1c1cccs1 (stereo not drawn) | 18 | 37 | -41 | -4 | 16 | 8 | . | .
O=C(Nc1ccccc1)c1nc2ccccc2s1 | -205 | -297 | -131 | 22 | -100 | -32 | -96 | .
O=C(Nc1nc(-c2cccnc2)cs1)c1ccccc1[N+](=O)[O-] | 2 | -3 | 14 | -2 | 2 | 28 | . | .
Cc1ccc(/C=N/Nc2nc3ccccc3s2)o1 | -187 | -123 | -414 | -7 | -27 | -24 | -76 | -240
CCCCOc1ccc(C(C)NC(=O)C2CCCN(S(=O)(=O)CCC)C2)cc1 (stereo not drawn) | -3 | -14 | 25 | 3 | 2 | 18 | . | .
CCc1cc2cc3c(cc2nc1SCC(=O)Nc1c[nH]c(=O)[nH]c1=O)OCO3 | -7 | 30 | 21 | 13 | -12 | 11 | . | .
COc1ccc(Cc2nnc(NC(=O)c3ccc(OC)c(OC)c3)s2)cc1 | 18 | 27 | -22 | -7 | -21 | 16 | . | .
O=C(O)C12CC3CC(C1)CC(n1ncc(NCc4ccccc4)c(Cl)c1=O)(C3)C2 | 12 | 19 | 13 | -15 | -24 | -25 | . | .
CC(C)Cc1cc(C(C)(C)C)ccc1OC(=S)N(C)C | 51* | 6 | 40* | 0 | -5 | 4 | 60* | 33*
COc1ccccc1CNS(=O)(=O)CCNC(=O)c1ccccc1 | 0 | -1 | 2 | -5 | -4 | -2 | . | .
CCCC(=O)Nc1sc2c(c1C(=O)Nc1ccccn1)CCCC2 | -1 | 12 | 3 | -19 | 7 | -45 | . | .
Cc1ccccc1OCC(=O)Nc1ccc(N2CCN(S(C)(=O)=O)CC2)cc1 | 16 | 19 | 7 | 4 | 5 | 11 | . | .
COc1ccc(CC(=O)Nc2nnc(SCC(=O)NCc3ccco3)s2)cc1OC | 4 | 6 | -5 | 2 | 2 | -18 | . | .
CN(C)c1ccc(-c2noc(-c3ccccc3O)n2)cc1 | -167 | -48 | -370 | -3 | -42 | 71* | -119 | -300
Cc1oc(-c2ccccc2F)nc1CS(=O)(=O)CC(=O)N1CCCCCC1 | 15 | 4 | 12 | -6 | 2 | 29 | . | .
O=C(Nc1ccccc1)c1ccc2ccccc2n1 | -168 | -123 | -22 | -4 | -75 | -178 | -92 | .
Cc1ccc(CNC(=O)C(Cc2ccccc2)NS(=O)(=O)c2ccc(Br)s2)cc1 (stereo not drawn) | -5 | 32 | -4 | 9 | 2 | -8 | . | .
Cc1ccc(-c2csc(N/N=C/c3ccco3)n2)c(C)c1 | -89 | 32 | -403 | 11 | -13 | -51 | . | -20
